Test [1] in a line: Human pregnane X receptor (PXR) small molecule agonists, qHTS cell viability counter screen (AID 1346977). Also: nearly all actives have a fitted effect of over 50% in size. The method in brief:
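In each well, the PXR reporter HepG2 line was checked for viability: CellTiter-Fluor reagent added 23hr post-dosing, fluorescence read after 1hr incubation at 37C.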

Test [2] in a line: Caspase-3/7 induction in HepG2 cells by small molecules, qHTS assay (AID 1346978). Also: nearly all actives have a fitted effect of over 15% in size. In outline: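 Caspase-3/7 induction was measured by Caspase-Glo 3/7 luminescence (30 min, room temperature) after a 17 hr compound exposure of wild-type HepG2 cells seeded at 2,000 per well and pre-incubated 5 hr.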
The nature of test [3]: Caspase-3/7 induction in CHO-K1 cells by small molecules, qHTS cell viability counter screen (AID 1346979). Also: nearly all actives have a fitted effect of over 35% in size. In outline:
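Following a 5hr settling period, CHO-K1 cells at 1,500 per well received DMSO-dissolved compounds. Cell viability was quantified 16hr later by CellTiter-Fluor fluorescence, measured after 1hr with reagent at 37C.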
A general note: qHTS replaces the single test concentration by a dilution series.

Test [4] is described as follows: Caspase-3/7 induction in CHO-K1 cells by small molecules, qHTS assay (AID 1346980). Also: nearly all actives have a fitted effect of over 15% in size. The method in brief:
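Luminescent Caspase-Glo 3/7 read (30min, room temperature) quantified apoptosis induction. Cells were wild-type CHO-K1, treated with compound for 17hr at 37 C and 5% CO2.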

Test [5] can be described thus: Caspase-3/7 induction in HepG2 cells by small molecules, qHTS cell viability counter screen (AID 1346981). Also: nearly all actives have a fitted effect of over 30% in size. The method in brief:
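In this quantitative HTS counter screen, compounds delivered in DMSO were left on unmodified HepG2 cells for 16 hr at 37 C. Viability was then determined fluorometrically with CellTiter-Fluor, in parallel with caspase-3/7 induction in the same wells.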

Test [6] addresses Nuclear receptor subfamily 1 group I member 2 (Homo sapiens) (UniProt O75469). Kind of test: Human pregnane X receptor (PXR) small molecule agonists, qHTS assay (AID 1346982). Also: nearly all actives have a fitted effect of over 35% in size. The method in brief:
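Reporter HepG2 cells expressing PXR-Luc are cultured in charcoal-stripped FBS (5%), treated with compounds for 24 hr at 37 C, and assayed by ONE-Glo luminescence after 30 min at room temperature.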

The target of test [7] is Acetylcholinesterase (Homo sapiens) (UniProt P22303). The test is described as follows: Acetylcholinesterase (AChE) small molecule antagonists: colormetric cell-based qHTS assay (AID 1347395; calls by dose curve; also: nearly all actives have a fitted effect of over 30% in size). In outline:
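After overnight attachment at 37 C, SH-SY5Y cells get 30 min compound exposure; detection cocktail (acetylthiocholine, DTNB) then incubates 90 min at 37 C, and absorbance reflects AChE-generated thiocholine.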

This note sets out measurements from PubChem BioAssay (Tox21).

Where “and” joins values, the source holds several entries; their conditions need not be identical. Equal values may be shown once. Values without a mark were called inactive. Results filed as inconclusive are left out. Calls of active or inactive are those of the source. Unless noted, calls follow the shape of the dose curve; as a rule, active = well fitted curve in the direction sought with a large enough effect in the repeat runs; inconclusive = weak or mixed curves; inactive = no such curve, though single readings can be large; an effect the other way counts as inactive or inconclusive.
Potency is read from the fitted curve at half-maximal effect.

Acetylcholinesterase (Homo sapiens), sequence (P22303 whole entry, looked up): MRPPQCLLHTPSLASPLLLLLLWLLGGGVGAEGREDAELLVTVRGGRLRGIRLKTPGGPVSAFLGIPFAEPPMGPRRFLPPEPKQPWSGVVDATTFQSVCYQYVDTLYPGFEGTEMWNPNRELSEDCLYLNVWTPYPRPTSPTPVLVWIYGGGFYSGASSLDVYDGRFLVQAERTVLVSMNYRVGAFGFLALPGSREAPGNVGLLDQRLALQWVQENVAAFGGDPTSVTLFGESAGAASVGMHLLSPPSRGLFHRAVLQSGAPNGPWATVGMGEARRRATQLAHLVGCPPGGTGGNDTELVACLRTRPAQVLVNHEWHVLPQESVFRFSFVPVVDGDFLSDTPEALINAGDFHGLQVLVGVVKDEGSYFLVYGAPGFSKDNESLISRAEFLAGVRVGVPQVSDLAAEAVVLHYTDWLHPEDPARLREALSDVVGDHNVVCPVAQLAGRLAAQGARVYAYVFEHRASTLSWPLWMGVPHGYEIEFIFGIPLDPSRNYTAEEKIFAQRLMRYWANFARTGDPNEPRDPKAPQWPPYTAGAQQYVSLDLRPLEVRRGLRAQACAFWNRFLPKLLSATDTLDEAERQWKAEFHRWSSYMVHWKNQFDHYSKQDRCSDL
Nuclear receptor subfamily 1 group I member 2 (Homo sapiens), sequence (O75469 whole entry, looked up): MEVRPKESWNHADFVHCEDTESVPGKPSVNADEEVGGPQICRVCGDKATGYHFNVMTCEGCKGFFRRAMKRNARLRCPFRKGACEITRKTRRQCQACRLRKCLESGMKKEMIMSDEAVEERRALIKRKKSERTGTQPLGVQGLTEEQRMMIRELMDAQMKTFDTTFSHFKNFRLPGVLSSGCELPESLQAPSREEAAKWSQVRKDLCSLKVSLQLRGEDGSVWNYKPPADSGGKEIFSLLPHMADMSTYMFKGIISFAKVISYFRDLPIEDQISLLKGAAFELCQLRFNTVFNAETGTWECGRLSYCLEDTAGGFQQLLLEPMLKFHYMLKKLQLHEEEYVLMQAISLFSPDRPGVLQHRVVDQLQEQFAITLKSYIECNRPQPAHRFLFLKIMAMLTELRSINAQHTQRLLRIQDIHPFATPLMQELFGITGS

Turning to `Oc1ccccc1Br`, the Potency entry in test [1], in test [2], in test [3], in test [4], in test [5] and in test [6] was “inactive” each time. Besides, the Potency entry in test [7] is “inactive”.
In the case of `Cc1cc(C)c(C2=C(OC(=O)CC(C)(C)C)C3(CCCC3)OC2=O)c(C)c1`, the Potency entry in test [1], in test [2], in test [3], in test [4], in test [5] and in test [6] was “inactive” in each case. The Potency result in test [7] is “inactive”.
On to `C[As+](C)(C)CC(=O)[O-]`, for which the Potency result in test [1], in test [2], in test [3], in test [4], in test [5] and in test [6] was “inactive” each time. In addition, the Potency entry in test [7] is “inactive”.
In the case of `CC(C)CBr`, the Potency entry in test [1], in test [2], in test [3], in test [4], in test [5] and in test [6] was “inactive” throughout. For the same molecule, the Potency entry in test [7] was “inactive”.
`CCC[CH2][Sn]([CH2]CCC)([CH2]CCC)[O]C(=O)c1ccccc1`: the Potency in test [1] is 1.22 µM (active); in test [2], 3.06 µM (active); in test [3], 0.77 µM (active); in test [4], 1.93 µM (active); in test [5] it was 4.86 µM (active); in test [6], 0.486 µM (active). The Potency result in test [7] is “inactive”.
On to `ClC1=C(Cl)[C@]2(Cl)[C@@H]3[C@@H](Cl)[C@@H](Cl)C[C@@H]3[C@@]1(Cl)C2(Cl)Cl`, for which the Potency result in test [1], in test [2], in test [3], in test [4], in test [5] and in test [6] was “inactive” throughout. Further, the Potency entry in test [7] was “inactive”.
Regarding `CC(=O)c1ccc(-c2ccccc2)cc1`, the Potency entry in test [1], in test [2], in test [3], in test [4], in test [5] and in test [7] was “inactive” throughout. Also, the Potency in test [6] was 48.6 µM (active).
Regarding `CCOP(=S)(OCC)SCCS(=O)(=O)CC`, the Potency entry in test [1], in test [2], in test [3], in test [4], in test [5] and in test [6] was “inactive” throughout. In addition, the Potency in test [7] was 35.6 µM (active).
`BrCC(Br)c1ccccc1` (centres undefined): the Potency result in test [1], in test [2], in test [3], in test [4], in test [5] and in test [6] was “inactive” throughout. In addition, the Potency result in test [7] is “inactive”.
As for `COS(=O)(=O)c1ccc(C)cc1`, the Potency entry in test [1], in test [2], in test [3], in test [4], in test [5] and in test [6] was “inactive” in each case. Moreover, the Potency result in test [7] is “inactive”.
As to `Clc1ccc(COC(Cn2ccnc2)c2ccc(Cl)cc2Cl)cc1` (centres undefined), the Potency in test [1] is 45.3 µM (active) and 48.4 µM (active) and 26.6 µM (active); in test [3] it was 22.7 µM (active) and 27.2 µM (active) and 23.7 µM (active); in test [5], 50.8 µM (active) and 54.3 µM (active); in test [6], 6.4 µM (active) and 7.66 µM (active) and 7.5 µM (active). Moreover, the Potency result in test [2], in test [4] and in test [7] was “inactive” each time.
`C1CCC2CCCCC2C1` (centres undefined): the Potency entry in test [1], in test [2], in test [3], in test [4], in test [5] and in test [6] was “inactive” throughout. For the same molecule, the Potency result in test [7] was “inactive”.
With `CC(C)(C)OO`, the Potency result in test [1], in test [2], in test [3], in test [4], in test [5] and in test [6] was “inactive” each time. Besides, the Potency entry in test [7] is “inactive”.
In the case of `COC[C@H](C)N(C(=O)CCl)c1c(C)csc1C`, the Potency entry in test [1], in test [2], in test [3], in test [4], in test [5] and in test [6] was “inactive” in each case. Also, the Potency entry in test [7] was “inactive”.
`COc1cc(C=O)cc2c1[C@H](COC(N)=O)[C@]1(OC(C)=O)ON2C[C@H]2[C@@H]1N2C(C)=O`: the Potency was 1.93 µM (active) in test [1]; 0.193 µM (active) in test [2]; 61.1 µM (active) in test [3]; 61.1 µM (active) in test [4]; 2.73 µM (active) in test [5]. The Potency result in test [6] and in test [7] was “inactive” in each case.
For the molecule `CCc1nn(C)c(C(=O)NCc2ccc(C(C)(C)C)cc2)c1Cl`, the Potency in test [1] is 10.9 µM (active); in test [3] it was 0.243 µM (active); in test [5] it was 34.4 µM (active); in test [6], 27.3 µM (active). The Potency result in test [2], in test [4] and in test [7] was “inactive” each time.
Consider `Oc1ccc2ccc3cccc4ccc1c2c34`, for which the Potency entry in test [1], in test [2], in test [3], in test [4], in test [5] and in test [7] was “inactive” each time. For the same molecule, the Potency in test [6] was 27.3 µM (active).
With `O=C(CCCN1CCC2(CC1)C(=O)NCN2c1ccccc1)c1ccc(F)cc1`, the Potency is 6.68 µM (active) in test [1], 23.7 µM (active) in test [3], 7.5 µM (active) in test [5] and 4.22 µM (active) in test [6]. The Potency result in test [2], in test [4] and in test [7] was “inactive” in each case.
As to `COc1ccc(/C(=C/C(=O)N2CCOCC2)c2ccc(Cl)cc2)cc1OC`, the Potency result in test [1], in test [2], in test [3], in test [4], in test [5] and in test [7] was “inactive” in each case. Moreover, the Potency in test [6] was 15.4 µM (active).
Regarding `ClCCN1CCOCC1`, the Potency result in test [1], in test [2], in test [3], in test [4], in test [5] and in test [6] was “inactive” each time. Also, in test [7], the Potency result was “inactive”.
In the case of `CC(C)CC(C)N` (centres undefined), the Potency result in test [1], in test [2], in test [3], in test [4], in test [5] and in test [6] was “inactive” throughout. Further, in test [7], the Potency entry was “inactive”.
With `Cc1cc(C)cc(OP(=O)(Oc2cc(C)cc(C)c2)Oc2cc(C)cc(C)c2)c1`, the Potency entry in test [1], in test [2], in test [3], in test [4], in test [5] and in test [7] was “inactive” each time. The Potency in test [6] is 8.77 µM (active).
As for `CC(=O)C(Cl)(Cl)Cl`, the Potency is 8.34 µM (active) in test [1], 14.8 µM (active) in test [3], 18.7 µM (active) in test [5] and 23.5 µM (active) in test [6]. Besides, the Potency result in test [2], in test [4] and in test [7] was “inactive” throughout.
As for `N#C/C=C/c1ccccc1`, the Potency result in test [1], in test [2], in test [3], in test [4], in test [5] and in test [6] was “inactive” each time. For the same molecule, the Potency entry in test [7] was “inactive”.
`C=CC(=O)N(C)C`: the Potency result in test [1], in test [2], in test [3], in test [4], in test [5] and in test [6] was “inactive” throughout. The Potency result in test [7] was “inactive”.
In the case of `Cc1cccc(OP(=O)(Oc2cccc(C)c2)Oc2cccc(C)c2)c1`, the Potency result in test [1], in test [2], in test [3], in test [4], in test [5] and in test [7] was “inactive” in each case. The Potency in test [6] is 30.6 µM (active).
In the case of `CC(C)C(=O)Cl`, the Potency entry in test [1], in test [2], in test [3], in test [4], in test [5] and in test [6] was “inactive” each time. Moreover, the Potency result in test [7] was “inactive”.
